Compounds with a hit are over-represented: about 0.96% of the library has one in this group of screens.
TRHR agonist: qHTS for Small Molecule Agonists and Allosteric Enhancers of Human TRH Receptor: Primary Screen for Agonists. Thyrotropin-releasing hormone receptor (Homo sapiens), P34981. TRHR cells, calcium flux fluo-8, FDSS agonist mode. activation, % at 2 µM. 0.18% of 360,000 active; in the data active = activation above about 30%
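Steps: seed TRHR cells overnight; add fluo-8 no-wash Ca dye, RT 30 min–1.5 h; record 10 s baseline; pin-transfer compounds; monitor fluorescence 1 cycle/s for the agonist window. Calcium increases flag candidate agonists.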
TRPML1 blocker: qHTS for Inhibitors of the Human Mucolipin Transient Receptor Potential 1 (TRPML1); Mucolipin-1 (Homo sapiens), Q9GZU1; TRPML1-inducible cells, Ca2+ dye fluorescence, FDSS; hits give low values; inhibition of EC80 agonist-evoked calcium signal; activity change, negative = inhibition, % (test concentration not listed); 0.02% of 390,000 active; in the data active = activity change below about -50%; inconclusive = between about -30% and that limit;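 also: stimulus is agonist 54-4 at its EC80 concentration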
Target sequence (Q9GZU1 whole entry, looked up): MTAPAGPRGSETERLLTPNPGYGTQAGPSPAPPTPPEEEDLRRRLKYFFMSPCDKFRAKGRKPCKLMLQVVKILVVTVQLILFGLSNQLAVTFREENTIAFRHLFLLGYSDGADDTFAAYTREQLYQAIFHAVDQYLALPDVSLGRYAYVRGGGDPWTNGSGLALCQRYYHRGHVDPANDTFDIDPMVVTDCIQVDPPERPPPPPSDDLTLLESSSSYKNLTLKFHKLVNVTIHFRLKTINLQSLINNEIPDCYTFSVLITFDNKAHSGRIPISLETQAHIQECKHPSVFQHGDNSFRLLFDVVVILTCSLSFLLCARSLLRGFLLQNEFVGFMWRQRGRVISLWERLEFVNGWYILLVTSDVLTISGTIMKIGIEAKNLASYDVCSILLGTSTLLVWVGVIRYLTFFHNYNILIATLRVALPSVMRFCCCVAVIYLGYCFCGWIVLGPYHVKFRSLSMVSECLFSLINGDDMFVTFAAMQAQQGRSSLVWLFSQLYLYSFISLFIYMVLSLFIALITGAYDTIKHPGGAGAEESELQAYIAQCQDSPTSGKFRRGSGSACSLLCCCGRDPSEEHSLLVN
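Calcium fluorescence in TRPML1-DL cells induced overnight with Tet: a 110 s read after compound pin addition, then a 110 s antagonist read after challenge with 54-4 at 4 uM final (EC80).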
TRPV1 potentiator: HTS Assay for Compounds that Act as Potentiators of the Vanilloid Receptor 1 | TRPV1-expressing cells, Fluo-8 calcium influx, capsaicin EC20 potentiation | 0.02% of 320,000 active | potentiation, % at 8.33 µM; in the data active = potentiation above about 80%; inconclusive = between about 30% and that limit
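Fluo-8 calcium influx in TRPV1-expressing cells, kinetic read (ex 480/em 520 nm). Compound added and read 3 min for agonist activity, followed by capsaicin at EC20 final and 2 min further read for enhancement.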
TRHR PAM: qHTS for Small Molecule Agonists and Allosteric Enhancers of Human TRH Receptor: Primary Screen for Enhancers. Thyrotropin-releasing hormone receptor (Homo sapiens), P34981. TRHR cells, fluo-8 calcium fluorescence, EC20 TRH enhancement. enhancement, % at 2 µM. 0.66% of 360,000 active. AID 493056, 2011; in the data active = enhancement above about 30%
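TRHR-expressing cells loaded with fluo-8 calcium dye were read kinetically (ex 480/em 530) during compound addition, then stimulated with an EC20 of TRH (10 nM final). Enhancement of the Gq-mediated intracellular calcium response was scored.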
TRPV1 ag: HTS Assay for Compounds that Act as Agonists of the Vanilloid Receptor 1 | activation, % at 8.33 µM | Transient receptor potential cation channel subfamily V member 1 (Homo sapiens), Q8NER1 | 0.19% of 320,000 active | AID 540275, 2011 | TRPV1-expressing cells, Fluo-8 calcium influx, agonist mode; in the data active = activation above about 80%; inconclusive = between about 30% and that limit
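Cells expressing TRPV1 were dye-loaded with Fluo-8 and read kinetically: 10 s baseline, 3 min after compound (agonist portion), then 2 min after EC20 capsaicin (allosteric enhancer portion). Calcium-bound dye fluorescence at 480/520 nm.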
TRPML1 agonist: qHTS for Agonists of the Human Mucolipin Transient Receptor Potential 1 (TRPML1); Mucolipin-1 (Homo sapiens), Q9GZU1; TRPML1-expressing cells, Ca2+ dye fluorescence, FDSS; activation, % (test concentration not listed); 0.12% of 410,000 active; AID 624414, 2012; in the data active = activation above about 50%; inconclusive = mostly about 30% to 49%
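In this qHTS format, compounds were pin-transferred onto Ca8-dye-loaded TRPML1-DL cells induced with Tet overnight, and intracellular Ca2+ fluorescence was recorded kinetically for 110 s after a 10 s baseline. A subsequent 4uM final 54-4 (EC80) addition followed by a second 110 s read served as the antagonist phase.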
Of the large screens only hits and unclear results are named; the others gave an inactive call.

Cc1cc(/C=C(/C#N)c2nc3ccccc3[nH]2)c(C)n1-c1ccccc1C(=O)O	none
Cc1ccc(S(=O)(=O)N2CCCN(c3nc(-c4cccs4)nc4ccccc34)CC2)cc1	none (no result: TRHR agonist, TRPML1 blocker, TRPV1 potentiator, TRHR PAM, TRPV1 ag)
C=CCC1=C/C(=C\c2c(N)n3nc(CC(=O)N4CCCC4)sc3nc2=O)C=C(OC)C1=O	TRHR agonist 186.7, TRPV1 ag inconclusive, TRPML1 agonist 68.3
CCCCOc1ccc(C(=O)NC(=S)Nc2ccc(CN3CCOCC3)cc2)cc1	TRHR PAM 32
CN(Cc1ccccc1)C(=S)NC(=O)c1ccc(-c2ccccc2)cc1	none
COc1ccc(CNC(=O)C(C)c2ccc([N+](=O)[O-])cc2)cc1 (stereo not given)	TRPV1 ag 80.4
Cc1ccc(C(=O)NCC(=O)OC(C(=O)Nc2cc(C(F)(F)F)ccc2Cl)c2ccccc2)cc1 (stereo not given)	none (no result: TRPML1 blocker, TRPV1 potentiator, TRPV1 ag, TRPML1 agonist)
O=C(COC(=O)c1ccc(C(F)(F)F)cc1)NC(=O)C1CCCCC1	none (no result: TRHR agonist, TRPML1 blocker, TRPV1 potentiator, TRHR PAM, TRPV1 ag)
Cc1ccc(CNc2ncnc3nc[nH]c23)cc1	none (no result: TRHR agonist, TRPML1 blocker, TRPV1 potentiator, TRHR PAM, TRPV1 ag)
Cc1c(NC(=O)COC(=O)c2c3c(nc4ccccc24)CCCC3)c(=O)n(-c2ccccc2)n1C	none
COc1ccc(C2Nc3ccccc3C(=O)N2Cc2ccco2)cc1COc1c(C)cccc1C (stereo not given)	none (no result: TRHR agonist, TRPML1 blocker, TRPV1 potentiator, TRHR PAM, TRPV1 ag)
Cc1ccc(/C=C2\CCC3=C2OC(N)=C(C#N)C3c2ccc(C)cc2)cc1 (stereo not given)	TRHR agonist 68, TRPV1 potentiator inconclusive, TRPML1 agonist inconclusive
Cc1cnc(NC(=O)c2cc3c(s2)CCCC3)s1	TRPV1 ag 89.3
COC1=CC(=Cc2c(N)n3nc(CC(=O)N4CCOCC4)sc3nc2=O)C=C(OC)C1=O	TRPV1 potentiator inconclusive
CC(=O)c1c(C)[nH]c(C(=O)Nc2ccc(F)cc2F)c1C	TRHR PAM 36.0
COc1cccc(C(=O)NNC2=C(C(=O)C(F)(F)F)CCC2)c1	TRHR PAM 33.2
COCCCNc1ccnc2c(Cl)cccc12	TRHR PAM 36.8
Cc1ccc2nc(/C(C#N)=C\c3ccc([N+](=O)[O-])o3)[nH]c2c1	TRPML1 blocker inconclusive
O=S(=O)(c1ccc(C(F)(F)F)cc1)N1CCN(S(=O)(=O)c2ccc3c(c2)OCCO3)CC1	none (no result: TRPML1 blocker, TRPV1 potentiator, TRPV1 ag, TRPML1 agonist)
CC(C)c1cc(C(=O)N2CCCC(CCC(=O)N3CCN(c4ccccn4)CC3)C2)no1 (stereo not given)	none
COc1ccc(-n2nc3c(c2NC(=O)C(=O)N2CCN(C)CC2)CSC3)cc1	TRHR PAM 43 (no result: TRPV1 potentiator, TRPV1 ag)
CCOC(=O)N1CCC(n2c(SCC(=O)N3CCCC3)nc3ccccc3c2=O)CC1	none
COc1cc(OC)c(NC(=O)C2CCCN(c3ncnc4c3nc3n4CCCCC3)C2)cc1Cl (stereo not given)	TRHR PAM 33 (no result: TRPV1 potentiator, TRPV1 ag)
Cn1nnc2c(N3CCN(Cc4ccccc4)CC3)ncnc21	none (no result: TRHR agonist, TRPML1 blocker, TRPV1 potentiator, TRHR PAM, TRPV1 ag)
CC(C)(C)C(=O)/C=c1\s/c(=C\c2ccc(-c3ccc([N+](=O)[O-])cc3)o2)c(=O)n1CC(=O)NC(N)=O	TRHR agonist 215.0, TRPV1 ag inconclusive, TRPML1 agonist inconclusive
CC1(C)OC(=O)C2(Cc3cc(C(F)(F)F)ccc3N3CCCCC32)C(=O)O1 (stereo not given)	none (no result: TRHR agonist, TRPML1 blocker, TRPV1 potentiator, TRHR PAM, TRPV1 ag)
CCCN(C)CCCOc1cc2nc(N3CCCN(C)CC3)nc(NC3CCN(C)CC3)c2cc1OC	none (no result: TRHR agonist, TRPML1 blocker, TRPV1 potentiator, TRHR PAM, TRPV1 ag)
N#C/C(=C\c1ccc(-c2ccc(F)cc2F)o1)c1nc2ccccc2[nH]1	TRHR agonist 78, TRPML1 agonist inconclusive (no result: TRPV1 potentiator, TRPV1 ag)
CSc1nsc2nc(=O)c(/C=C3\C(C)=Nc4ccccc43)c(N)n12	none
Cc1nc(-c2cccc(F)c2)sc1CCNC(=O)c1ccc(F)c(F)c1	TRHR PAM 30 (no result: TRPV1 potentiator, TRPV1 ag)
Clc1cccc(/C=N/Nc2ncnc3ccccc23)c1	TRHR PAM 31

Screening results from PubChem BioAssay.
